From PubChem
PfHsp90 set2: growth inhibition of PfHsp90-expressing yeast, primary screen, antimalarial PfHsp90 inhibitor project, S. cerevisiae, BacTiter-Glo luminescence, single point, set 2; 0.32% of 310,000 active; AID 504621, 2011; BacTiter-Glo ATP, 48 h; yeast lacking PDR1 and PDR3 efflux regulators; inhibition, % at 9.4 µM;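 active means every replicate shows inhibition above about 80%, whatever the replicate mean, limit read from the data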;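 further: 0% = DMSO neutral controls and 100% = 20 µM radicicol positive controls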
Beta2AR agonist: beta2AR agonists driving receptor internalization, primary screen, cell-based, FAP fluorogen, flow cytometry; Beta-2 adrenergic receptor (Homo sapiens), P07550; 0.43% of 340,000 active; Am2.2-beta2AR cells; response, % (test concentration not listed);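 active means response above a set limit, near 3 SD of response in nonfluorescent compounds, cut at about 42% in these data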
Target sequence (P07550 whole entry, looked up): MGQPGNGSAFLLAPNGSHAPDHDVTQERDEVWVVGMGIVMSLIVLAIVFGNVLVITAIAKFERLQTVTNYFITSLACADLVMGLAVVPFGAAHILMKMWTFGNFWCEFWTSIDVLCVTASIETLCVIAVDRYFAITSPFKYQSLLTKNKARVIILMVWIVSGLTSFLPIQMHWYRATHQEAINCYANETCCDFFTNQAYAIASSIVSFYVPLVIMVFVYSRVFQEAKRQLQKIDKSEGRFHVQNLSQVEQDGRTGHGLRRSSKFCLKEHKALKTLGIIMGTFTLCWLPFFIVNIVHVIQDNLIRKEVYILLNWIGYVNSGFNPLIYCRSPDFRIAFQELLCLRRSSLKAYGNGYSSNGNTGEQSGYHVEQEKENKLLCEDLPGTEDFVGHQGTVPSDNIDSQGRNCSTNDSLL
TIM10 inh: growth inhibitors of isogenic TIM10 control yeast, primary screen, counter-screen for tim10-1 yeast inhibitor project, luminescence, uHTS | S. cerevisiae TIM10 strain growth, BacTiter-Glo luminescence, 24 h | inhibition, % at 10 µM | 1.4% of 330,000 active | AID 463195, 2010;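 active means inhibition of 40% or more at the single tested concentration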;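 further: wild-type TIM10 isogenic control strain grown at permissive 25 °C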
tim23-1 inh: growth inhibitors of tim23-1 mutant yeast, primary screen, luminescence, uHTS | S. cerevisiae tim23-1 growth, BacTiter-Glo luminescence, 24 h | inhibition, % at 20 µM | 1.3% of 330,000 active;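 active means growth inhibition of the mutant yeast at or above 50%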;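 further: temperature-sensitive mutant grown at 25 °C; plate controls were DMSO-treated mutant yeast for no effect and medium wells lacking yeast for full effect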
tim10-1 inh: growth inhibitors of tim10-1 mutant yeast, primary screen, luminescence, uHTS. S. cerevisiae tim10-1 ts strain growth, BacTiter-Glo, 24 h. inhibition, % at 20 µM. 2.2% of 330,000 active;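 active means inhibition of at least 40%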;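 further: mutant grown at 25 °C; 0% = DMSO wells with yeast and 100% = wells holding no yeast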
tim10-1 confirm: growth inhibitors of tim10-1 mutant yeast, confirmation, single concentration, luminescence, S. cerevisiae | shares compounds with tim10-1 inh | S. cerevisiae tim10-1 ts strain growth, BacTiter-Glo, 24 h | inhibition, % at 20 µM | 56% of 7,400 active | AID 463213, 2010;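 active means inhibition of yeast growth at or above a set limit in either of two repeat tests at 20 µM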;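 further: tim10-1 mutant grown at permissive 25 °C to find synthetic lethal compounds; 0% = DMSO yeast wells and 100% = medium wells without yeast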
tim10 confirm: growth inhibitors of wild-type TIM10 yeast, confirmation, counter-screen for tim10-1 synthetic lethality project, single concentration, luminescence, S. cerevisiae; shares compounds with TIM10 inh; S. cerevisiae tim10 strain growth, BacTiter-Glo luminescence, 24 h; 63% of 4,600 active; inhibition, % at 10 µM;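 active means inhibition of yeast growth at or above a set limit in either of two replicates at 10 µM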;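 further: this counterscreen used the strain with wild-type TIM10; 0% = yeast with DMSO and 100% = medium wells lacking yeast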
tim23-1 confirm: tim23-1 mutant yeast growth inhibitors, confirmation, luminescence, single concentration. 83% of 4,400 active. S. cerevisiae tim23-1 growth, BacTiter-Glo luminescence, 24 h. shares compounds with tim23-1 inh. inhibition, % at 20 µM. AID 463218, 2010;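 active means inhibition above about 39% in either of two replicate wells at 20 µM, limit read from the data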;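 further: temperature-sensitive tim23-1 mutant grown at 25 °C; 0% = DMSO wells with yeast and 100% = medium wells without yeast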
* = called active by the depositor; ? = inconclusive; nt = no result shown. Sampled rows, rich in hits. Any-hit rate of the full collection: about 3.8%.

SMILES	PfHsp90 set2	Beta2AR agonist	TIM10 inh	tim23-1 inh	tim10-1 inh	tim10-1 confirm	tim10 confirm	tim23-1 confirm
Cc1ccc2c(c1)c1ccc3c(c1n2C)C(=O)C=CC3=O	?	93*	63*	73*	63*	56*	94*	42*
O=C(NCc1cccnc1)/C(=C/c1ccc(-c2ccc(Cl)cc2)o1)S(=O)(=O)c1ccccc1	22	108*	53*	59*	52*	48*	49*	57*
O=C(c1ccccn1)c1conc1C(=O)c1ccc(Br)cc1	10	13	72*	78*	69*	73*	63*	87*
CC(Cc1cccs1)NC(=O)Nc1ccc(Cl)c(Cl)c1 (stereo unspecified)	-10	2	59*	52*	47*	52*	62*	54*
c1ccc(-c2nc3nonc3nc2-c2ccccc2)cc1	-65	15	64*	61*	80*	72*	57*	84*
Cc1cccc(/C(N)=N/OC(=O)c2ccc(Br)o2)c1	-13	-5	69*	67*	43*	47*	63*	57*
CCOC(=O)N1CCN(C(=O)CNS(=O)(=O)c2c(C)cc(C)cc2C)CC1	16	-4	4	10	11	nt	nt	nt
Cc1ccc(NC(=O)c2ncn(CCCN(C)CCc3ccccn3)n2)cc1C	-23	0	nt	nt	nt	nt	nt	nt
O=C1C(Br)=C(c2ccccc2)C(c2ccccc2)=C1c1ccccc1	-6	23	nt	nt	nt	nt	nt	nt
CCOC(=O)c1c(N2C(=O)CC(Sc3ccccc3C(=O)O)C2=O)sc2c1CCCC2 (stereo unspecified)	22	-6	43*	31	54*	44*	40*	nt
O=C(Nc1ccccc1)Nc1ccc(S(=O)(=O)N2CCCCC2)cc1	-2	6	51*	35	43*	32*	-16	nt
COc1ccc(CC(=O)NC(=S)Nc2cccc(C)c2)cc1	-3	-99	47*	62*	46*	29*	36*	46*
CC1(C2CC2)NC(=O)N(CC(=O)NCc2ccc(Cl)cc2Cl)C1=O (stereo unspecified)	0	2	-6	-17	-3	nt	nt	nt
CC(C)Oc1ccc(CNC(=O)CCCN2C(=O)C(c3ccccc3)Oc3cccnc32)cc1 (stereo unspecified)	21	-6	7	9	14	nt	nt	nt
CC(C)(C)OC(=O)NCC12C=CC(O1)C1C(=O)N(Cc3ccccc3)C(=O)C12 (stereo unspecified)	50	6	3	10	12	nt	nt	nt
COc1ccc(/C=N\NC(=O)c2ccc([N+](=O)[O-])cc2)cc1COc1c(F)c(F)cc(F)c1F	-3	-4	17	33	21	nt	nt	nt
O=c1oc2cc(Oc3c([N+](=O)[O-])cc(C(F)(F)F)cc3[N+](=O)[O-])ccc2c2c1CCCC2	nt	10	69*	76*	72*	65*	74*	79*
Cc1ccc(-c2nc3ncccc3o2)cc1NC(=O)c1ccc2c(c1)OCO2	-4	0	nt	nt	nt	nt	nt	nt
O=C(Nc1ccccc1C(=O)NC1CC1)c1ccc([N+](=O)[O-])o1	9	-6	40	64*	48*	34*	nt	66*
O=C(NNc1ccccc1)c1ccc(Cl)c(Cl)c1	1	-2	nt	nt	nt	nt	nt	nt
c1ccc(-c2cccc(-c3ccccn3)n2)nc1	146*	2	38	58*	60*	43*	nt	57*
CCCCSc1ncnc2c1ncn2C1CCCCO1 (stereo unspecified)	12	1	nt	nt	nt	nt	nt	nt
CCCn1c(=O)c(C(=O)NCc2ccccn2)c(O)c2ccccc21	10	1	42*	60*	41*	21	36*	57*
Cc1cc2c(cc1C)C(c1ccccc1F)CC(=O)N2 (stereo unspecified)	23	11	17	10	23	nt	nt	nt
Cc1ccc(/C=C/C(=O)c2ccccc2O)cc1	6	-3	27	34	15	nt	nt	nt
SMILES	PfHsp90 set2	Beta2AR agonist	TIM10 inh	tim23-1 inh	tim10-1 inh	tim10-1 confirm	tim10 confirm	tim23-1 confirm
CCCOc1ccc(C(=O)Nc2cc(S(=O)(=O)N3CCOCC3)ccc2N2CCN(CC)CC2)cc1OC	6	6	nt	nt	nt	nt	nt	nt
Cn1nc(C(=O)NCc2ccc(F)cc2)cc1C(=O)NCc1ccc(F)cc1	-63	6	-5	8	12	nt	nt	nt
CNC1=C(N(C(C)=O)c2ccc(Br)cc2)C(=O)c2ccccc2C1=O	8	4	nt	nt	nt	nt	nt	nt
CCOC(=O)c1ccc([N+](=O)[O-])c(CS(=O)(=O)c2ccc(Cl)cc2)c1	6	10	10	37	27	nt	nt	nt
Cc1ccc(C(=O)Sc2cccccc2=O)cc1	104*	16	73*	89*	74*	77*	89*	-28
CCC[n+]1c2ccccc2cc2ccccc21	-15	13	66*	56*	68*	66*	62*	60*
Cc1cccc(C(=O)O/N=C(\N)c2ccccn2)c1	32	4	23	30	15	nt	nt	nt
Cn1ccnc1C(=O)c1cc(SCC(=O)NC2CC2)nc2ccccc12	-14	1	-25	8	13	nt	nt	nt
NNc1nc(-c2ccccc2Cl)nc2sc3c(c12)CCCC3	-5	14	30	63*	58*	20	nt	55*
O=C1/C(=C/c2cccc([N+](=O)[O-])c2)CCc2ccccc21	-21	24	39	54*	42*	59*	nt	26
N/C(=N\OC(=O)CCC1CCCCC1)c1cccc([N+](=O)[O-])c1	5	4	62*	54*	79*	79*	49*	77*
CCOC=C1C(=O)N(C(C)=O)c2cc(OC)c(OC)cc21	nt	2	nt	nt	nt	nt	nt	nt
Cc1ccc2nc(SC(C)C(=O)N3CCOCC3)[nH]c2c1 (stereo unspecified)	-10	1	-6	-4	2	nt	nt	nt
COc1ccc(-c2nc(-c3ccccc3)c(-c3cccs3)[nH]2)cc1OC	-8	12	34	55*	41*	34*	nt	63*
CCNC(=S)NNC(=O)c1cc(-c2ccc(OCC)cc2)nc2ccccc12	nt	-15	34	78*	86*	66*	nt	86*
CCCn1nnc(NC(=O)c2cccc(Cl)c2)n1	-12	-11	-4	7	12	nt	nt	nt
